FPR binder: human FPR ligand, with FPRL1 counter-screen | P21462 | FPR-expressing cells, fluorescent ligand binding, flow cytometry | inhibition, % (no concentration beside the values) | 24,000 compounds, 0.74% hits | AID 440
Target sequence (P21462 whole entry, looked up): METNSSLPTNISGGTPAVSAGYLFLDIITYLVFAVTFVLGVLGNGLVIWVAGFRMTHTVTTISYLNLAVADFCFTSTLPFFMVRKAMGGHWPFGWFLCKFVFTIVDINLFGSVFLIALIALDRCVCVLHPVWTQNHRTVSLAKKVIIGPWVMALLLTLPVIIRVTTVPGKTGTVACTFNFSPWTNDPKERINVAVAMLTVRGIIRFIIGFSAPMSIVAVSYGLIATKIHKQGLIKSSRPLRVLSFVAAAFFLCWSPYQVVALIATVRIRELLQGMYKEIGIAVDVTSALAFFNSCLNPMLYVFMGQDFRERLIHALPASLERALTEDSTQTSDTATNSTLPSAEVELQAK
FPRL1 binder: ligands of human FPRL1, also counter-screen for FPR ligands; P25090; FPRL1-expressing cells, fluorescent ligand binding inhibition, flow cytometry; inhibition, % (test concentration not listed); 24,000 compounds, 0.3% hits; AID 441
VLA-4 antagonist: inhibitors of LDV-FITC ligand binding to Mn2+-activated human VLA-4 integrin | P13612 | Jurkat cells, LDV-FITC binding with Mn2+, flow cytometry; 100% = Mn2+-driven binding gain fully reversed | inhibition, % at 10 µM (by protocol) | 24,000 compounds, 0.2% hits | AID 529;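 active means inhibition above 50%; inconclusive means compound itself fluorescent, judged against control cell fluorescence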
VLA-4 allo ag: allosterically activates the human VLA-4 integrin; AID 528; 24,000 tested, under 10 active; P13612; Jurkat cells, LDV-FITC binding, flow cytometry; activation, % at 10 µM (by protocol);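 active means fluorescent ligand binding to cells raised by more than 40% of the manganese-induced maximum; inconclusive means compound's own fluorescence above 85% of the ligand control signal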
Autofluor Jurkat: compound fluoresces in Jurkat cells, VLA-4 screen interference | compound autofluorescence, flow cytometry; active compounds read high; 1 = vehicle-only cell background | fluorescence ratio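 (tested at 10 µM compound in the well)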 | 24,000 compounds, 0.61% hits | AID 576;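 active means fluorescence ratio above 2.44, which is 1 plus 3 SD of all ratios; inconclusive means signal too bright to measure linearly, ratio around 10 or more; inactive means fluorescence ratio below 2.44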;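 further: green fluorescence of cells measured with 488 nm excitation and 530 nm emission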
Each line names hits and unclear results; the compound was inactive in the other large screens; ! = repeats disagree. Compounds with a hit are over-represented: about 1.8% of the library has one in this group of screens. Unless noted, no stated cut-off is given here; in the data, active means inhibition above about 30%; inconclusive means no clear call, values can overlap the other calls; inactive means below that.

CCOC(=O)C1=C(CSc2nc(C)cc(C)c2C#N)OC(N)=C(C#N)C1c1cccs1 (configuration not stated)	none
Cc1n[nH]c(C)c1S(=O)(=O)N1CCN(C2CCCCC2)CC1	none
CC1=C(C(=O)N2CCc3ccccc32)C2(CCC(C)CC2)OC1=O (configuration not stated)	VLA-4 antagonist inconclusive, VLA-4 allo ag inconclusive, Autofluor Jurkat 6.03
CCN1CCN(C(=O)c2ccc3c(c2)N(Cc2ccc(F)cc2)C(=O)c2ccccc2S3=O)CC1 (configuration not stated)	none
COc1ccc(-c2c(=O)n(OCc3ccccn3)c3ccccc3[n+]2[O-])cc1OC	VLA-4 antagonist inconclusive, VLA-4 allo ag inconclusive, Autofluor Jurkat 2.5
O=S(=O)(Nc1nc2ccccc2nc1NCc1ccco1)c1ccc(Cl)cc1	none
CSCCC1C(C#N)=C(N)Oc2n[nH]c(-c3cccs3)c21 (configuration not stated)	FPR binder 30.1
Cc1cc(O)c(-c2cc(C(=O)Nc3ccc(S(=O)(=O)N4CCOCC4)cc3)[nH]n2)cc1C	VLA-4 antagonist 56.0
O=C(NC1CCCC1)C1CC1c1ccccc1 (configuration not stated)	FPRL1 binder 46
O=C(CCCCCn1c(=O)[nH]c2ccsc2c1=O)N1CCN(C2CCCCC2)CC1	none
O=C1N2c3ccccc3CCc3cccc(c32)C1(O)C(F)(F)F (configuration not stated)	none
O=C1C2ON(c3ccccc3)C(c3cccnc3)C2C(=O)N1c1ccccc1 (configuration not stated)	none
C/C(=N\O)C(=O)NCc1ccncc1	VLA-4 antagonist inconclusive, VLA-4 allo ag inconclusive, Autofluor Jurkat 6.16
O=C(O)c1ccc(S(=O)(=O)Cc2ccccc2)cc1	none
Cc1ccc(OC(=O)NC2CCS(=O)(=O)C2)cc1C (configuration not stated)	none
O=C(C1=C(O)C(=O)N(Cc2ccccc2)C1c1ccncc1)c1ccco1 (configuration not stated)	FPR binder 32
COc1cccc(/C(O)=C2/C(=O)C(=O)N(Cc3cccnc3)C2c2ccco2)c1 (configuration not stated)	FPR binder 34 (no result: VLA-4 antagonist, VLA-4 allo ag, Autofluor Jurkat)
CCOc1cc(C2C(C(=O)OC)=C(C)N=C3SCCC(=O)N32)ccc1OC(C)=O (configuration not stated)	VLA-4 antagonist inconclusive, VLA-4 allo ag inconclusive, Autofluor Jurkat 2.7
Cc1cc2oc(C(=O)NC3CCS(=O)(=O)C3)c(C)c2cc1C (configuration not stated)	FPR binder 48.4, FPRL1 binder 51.2
COc1cc(C(=O)Nc2cc(Cl)ccc2C)c(-n2cnnn2)cc1OC	none
CC1=C(C(=O)N2CCCCC2)C2(CCC(C)CC2)OC1=O (configuration not stated)	none
CCCCCCOC(=O)C(C#N)c1nc2ccccc2nc1N1CCCCC1 (configuration not stated)	none
Cc1nnc(N2C(=O)C(O)=C(C(=O)c3ccco3)C2c2ccc(F)cc2)s1 (configuration not stated)	none
c1ccc(CCNc2nc3ccccc3n3nnnc23)cc1	VLA-4 antagonist inconclusive, VLA-4 allo ag inconclusive, Autofluor Jurkat 9.24
COc1ccc(/C(O)=C2/C(=O)C(=O)N(CCN3CCOCC3)C2c2ccc(C)cc2)cc1 (configuration not stated)	FPRL1 binder 31 (no result: VLA-4 antagonist, VLA-4 allo ag, Autofluor Jurkat)
CC1=CCC2C(=O)N(c3ccc(C)c(Br)c3)C(=O)C2C1 (configuration not stated)	none
CCOc1cc(C(=O)NCc2ccncc2)cc(OCC)c1OCC	none
CN(C)c1nc(Nc2ccc(Cl)cc2)nc(OCC#N)n1	none
c1ccc(N2CCN(c3nc4ccccc4n4nnnc34)CC2)cc1	VLA-4 antagonist inconclusive, VLA-4 allo ag inconclusive, Autofluor Jurkat inconclusive
Cc1c(C(=O)NC2CCCc3ccccc32)oc2ccc(S(=O)(=O)N3CCOCC3)cc12 (configuration not stated)	FPR binder 37.8
c1cncc(-c2nc3ccccc3o2)c1	FPR binder inconclusive, FPRL1 binder inconclusive, VLA-4 antagonist inconclusive, VLA-4 allo ag inconclusive, Autofluor Jurkat 9.8
Cc1ccc(C2C=C(c3ccccc3OC(F)F)Nc3ncnn32)cc1 (configuration not stated)	VLA-4 antagonist inconclusive, VLA-4 allo ag inconclusive
COc1ccc(-c2cc(C(F)(F)F)nc(NC3CCCC3)n2)cc1OC	FPRL1 binder 31.5
CCN(CC)c1ccc(-c2c(C#N)c(N)nc(OC)c2C#N)cc1	VLA-4 antagonist inconclusive, VLA-4 allo ag inconclusive, Autofluor Jurkat 8.16
Cc1cccc(-n2c(=O)[nH]c3c(C(N)=O)nc(C(C)C)nc32)c1	VLA-4 antagonist inconclusive, VLA-4 allo ag inconclusive
CCOc1cc2[nH]c(=O)n(CCCCCC(=O)NCc3ccco3)c(=O)c2cc1OCC	VLA-4 antagonist 52.0 (no result: FPR binder, FPRL1 binder)
CCOC(=O)c1sc(NC(=O)CCn2nnc3ccccc32)c(C(=O)OCC)c1C	none
CN(C)c1ccc(C2C=C(c3ccc(Cl)cc3OC(F)F)Nc3ncnn32)cc1 (configuration not stated)	VLA-4 antagonist inconclusive, VLA-4 allo ag inconclusive, Autofluor Jurkat 2.8
N#CC1=C(N)Oc2n[nH]c(-c3cccs3)c2C1c1cccs1 (configuration not stated)	none
CCOC(=O)CSc1nnc(CNC(=O)c2ccc(OC)c(OC)c2)n1C	none
CCCCNC(=O)C(C#N)c1nc2ccccc2nc1N1CCCC1 (configuration not stated)	VLA-4 antagonist inconclusive, VLA-4 allo ag inconclusive, Autofluor Jurkat 2.5
Cc1c(C(=O)Nc2ccccc2)sc2nc(-c3ccccc3)cn12	VLA-4 antagonist 74.0
O=C(CSc1nnc(Cn2c(=O)sc3ccccc32)n1-c1ccccc1)Nc1nccs1	none
COC(=O)CSc1nc2sc3c(c2c(=O)n1C1CCCCC1)CCN(C)C3	none
Cc1nc2ccccn2c1/C(O)=C1\C(=O)C(=O)N(CCCN(C)C)C1c1ccc(Cl)cc1 (configuration not stated)	none
COc1ccc(C2C(C(=O)c3ccco3)=C(O)C(=O)N2CCc2ccccc2)cc1OC (configuration not stated)	FPR binder 80 (no result: VLA-4 antagonist, VLA-4 allo ag, Autofluor Jurkat)
COc1cc2c3c(c1)/C(=C1/SC(NC(C)=O)=NC1=O)C(=O)N3C(C)(C)C=C2C	FPR binder 30.3
O=C(C1=C(O)C(=O)N(Cc2ccco2)C1c1cccnc1)c1cc2ccccc2o1 (configuration not stated)	none (no result: VLA-4 antagonist, VLA-4 allo ag, Autofluor Jurkat)
Cn1c2ccccc2c2c(C(=O)O)cn(C3CCCC3)c(=O)c21	VLA-4 antagonist 51.0
O=C(NCCCN1CCN(c2ccc(F)cc2)CC1)c1cccc(N2CCCC2=O)c1	FPRL1 binder 30.9
CCCCOc1cc(C(=O)NCCN(CC)CC)c2ccccc2n1	FPR binder 49.0!
COC(=O)c1ccc(/C(O)=C(\C#N)c2nc3ccccc3s2)cc1	VLA-4 antagonist inconclusive, VLA-4 allo ag inconclusive, Autofluor Jurkat 2.7
Cc1cccc(NC(=O)c2sc3nc(-c4ccc(F)cc4)cn3c2C)n1	VLA-4 antagonist inconclusive, VLA-4 allo ag inconclusive, Autofluor Jurkat 5.09
O=C(O)c1ccc(COc2c(F)c(F)c(F)c(F)c2F)o1	none
CCOC(=O)CC(C#N)c1cn(C)c2ccccc12 (configuration not stated)	VLA-4 antagonist inconclusive, VLA-4 allo ag inconclusive, Autofluor Jurkat 2.8
COCCN1Cc2cccc(C(=O)NCc3ccc4c(c3)OCO4)c2C1=O	FPRL1 binder 32.8
Cn1c2ccccc2c2c(C(=O)N3CCN(c4ccccn4)CC3)cn(C3CCCC3)c(=O)c21	none
